Data from PubChem BioAssay (EPA / NIEHS).
Values joined by “and” are separate entries in the source; they are usually repeats but may differ in a detail not shown here. Equal entries are not always repeated. Active and inactive are the calls of the source. How the source made its calls: active means hit-call score of the fitted dose curve at least 0.9, where 1 is the maximum; inactive means score below 0.9.

Assays:
Conditions in all cases: primary human HUVEC with PBMC; actives raise or lower the signal
[1] = read-out: Interleukin-1 alpha (IL1a), IL1A (gene 3552); experiment: BSK_LPS_IL1a: BioMAP Diversity Plus: LPS Assay for Interleukin-1 alpha (IL1a) Biomarker Activity (AID 2283080)
How it was run: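 Measured: IL-1 alpha via ELISA at 24 h in LPS-activated human umbilical vein endothelium–PBMC co-culture. Baseline: DMSO, bidirectional fitting.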

[2] = read-out: Monocyte Chemoattractant Protein-1 (MCP1), CCL2 (gene 6347); experiment: BSK_LPS_MCP1: BioMAP Diversity Plus: LPS Assay for Monocyte Chemoattractant Protein-1 (MCP1) Biomarker Activity (AID 2283081);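 on AC50: secreted MCP-1 protein quantified by ELISA in culture supernatant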
How it was run: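 LPS-stimulated HUVEC/PBMC co-culture; chemical, 24 h; MCP-1 by ELISA; bidirectional fit vs DMSO; cytotoxicity via SRB (0.1% stain, 10% TCA fix, 560 nm) in parallel wells.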

[3] = BSK_LPS_PGE2: BioMAP Diversity Plus: LPS Assay for Prostaglandin E2 (PGE2) Biomarker Activity (AID 2283082);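 on AC50: secreted prostaglandin E2 measured by ELISA in LPS-stimulated co-culture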
How it was run: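 Primary human endothelial cells and blood mononuclear cells, co-cultured with LPS, receive test chemical; PGE2 ELISA follows at 24 h, with SRB-stained parallel cultures flagging cytotoxicity.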

[4] = read-out: Macrophage colony-stimulating factor (MCSF), CSF1 (gene 1435); experiment: BSK_LPS_MCSF: BioMAP Diversity Plus: LPS Assay for Macrophage colony-stimulating factor (MCSF) Biomarker Activity (AID 2283083)
How it was run: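 Compound is added to a human vascular primary co-culture of umbilical vein endothelium and blood mononuclear cells. After 24 h, M-CSF is quantified by ELISA. Signal changes are fitted in both directions against DMSO.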

[5] = read-out: Tissue Factor, F3 (gene 2152); experiment: BSK_LPS_TissueFactor: BioMAP Diversity Plus: LPS Assay for Tissue Factor Biomarker Activity (AID 2283084)
How it was run: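 In this co-culture system of umbilical vein endothelium with PBMC, stimulated with LPS, cell-surface CD142 is detected by ELISA at 24 h. Endpoint values derive from bidirectional fitting, DMSO serving as baseline.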

[6] = read-out: Tumor necrosis factor (Homo sapiens) (UniProt P01375); experiment: BSK_LPS_TNFa: BioMAP Diversity Plus: LPS Assay for Tumour Necrosis Factor alpha (TNFa) Biomarker Activity (AID 2283085);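 on AC50: TNFa protein level quantified by ELISA in the co-culture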
How it was run: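 ELISA-based TNFa endpoint in a human endothelial–PBMC co-culture sampled 24 h post-exposure. Curves were fitted in both directions using DMSO as baseline of activity.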

[7] = read-out: Vascular cell adhesion molecule 1 (VCAM1), VCAM1 (gene 7412); experiment: BSK_LPS_VCAM1: BioMAP Diversity Plus: LPS Assay for Vascular cell adhesion molecule 1 (VCAM1) Biomarker Activity (AID 2283086)
How it was run: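 Measured by ELISA: VCAM-1 in LPS-activated HUVEC/PBMC co-cultures 24 h after treatment. Values reflect bidirectional fitting with DMSO as baseline.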

CD38, CD38 (gene 952) = experiment: BSK_SAg_CD38: BioMAP Diversity Plus: SAg Assay for CD38 Biomarker Activity (AID 2283087)
How it was run: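 Measures CD38 on a human endothelial/PBMC co-culture driven by SEB and TSST-1, 24 h after compound exposure, using ELISA with fluorescence detection; DMSO defines baseline for bidirectional curve fitting.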

CD40, CD40 (gene 958) = experiment: BSK_SAg_CD40: BioMAP Diversity Plus: SAg Assay for CD40 Biomarker Activity (AID 2283088)
How it was run: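 Fluorescence ELISA read-out of CD40 from umbilical vein endothelium plus peripheral blood mononuclear cells, sampled 24 h after dosing. Values come from bidirectional curve fitting with DMSO as baseline.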

CD69, CD69 (gene 969) = experiment: BSK_SAg_CD69: BioMAP Diversity Plus: SAg Assay for CD69 Biomarker Activity (AID 2283089);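 on AC50: cell surface CD69 protein quantified by ELISA with fluorescence detection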
How it was run: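 Primary human vascular co-culture (umbilical vein endothelium with peripheral blood mononuclear cells) exposed to test chemical for 24 h. CD69 levels quantified by fluorescence ELISA; DMSO served as negative control for bidirectional fitting.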

Measured: AC50

Chain of Tumor necrosis factor (Homo sapiens) (P01375 whole entry, looked up): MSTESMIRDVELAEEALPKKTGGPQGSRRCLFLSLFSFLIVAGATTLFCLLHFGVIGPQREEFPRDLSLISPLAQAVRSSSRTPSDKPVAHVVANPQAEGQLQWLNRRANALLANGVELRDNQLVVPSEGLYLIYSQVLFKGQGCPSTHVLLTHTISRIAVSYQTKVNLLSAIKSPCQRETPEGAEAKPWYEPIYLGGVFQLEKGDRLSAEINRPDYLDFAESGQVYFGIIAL

CC(C)c1cccc(C(C)C)c1N
inactive: all assays above

O=C(Cl)c1c(Cl)c(Cl)c(C(=O)Cl)c(Cl)c1Cl
not listed: [1]
inactive: all other assays above

CCNc1nc(NC(C)(C)C)nc(OC)n1
active: [3] 72.7 nM | [6] 5.59 µM
not listed: [1]
inactive: all other assays above

CCN1CN(CC)CN(CC)C1
active: [6] 2.22 µM
not listed: [1]
inactive: all other assays above

C=CC(=O)OCC(C)OCC(C)OCC(C)OC(=O)C=C (stereo unspecified)
active: [2] 9.18 µM | [3] 5460 nM | [4] 10 µM | [5] 10.6 µM | [7] 8.45 µM | CD38, CD38 (gene 952) 7.74 µM | CD40, CD40 (gene 958) 8.77 µM | CD69, CD69 (gene 969) 7.77 µM
inactive: [6]

Fc1ccc(Br)cc1
not listed: [1]
inactive: all other assays above

C=CC(=O)NC(C)(C)C
not listed: [1]
inactive: all other assays above

CCOC(=O)/C=C\C(=O)OCC
not listed: [1]
inactive: all other assays above

CCCCCCCO
not listed: [1]
inactive: all other assays above

Clc1cc(Cl)c(Cl)c(Cl)c1Cl
not listed: [1]
inactive: all other assays above

CCC1(C)C(=O)N(Cl)C(=O)N1Cl (stereo unspecified)
not listed: [1]
inactive: all other assays above

CCCCC1C(=O)N(c2ccccc2)N(c2ccccc2)C1=O
not listed: [1]
inactive: all other assays above

CC(C)CCCCCOC(=O)CS
not listed: [1]
inactive: all other assays above

C1CNCCN1
not listed: [1]
inactive: all other assays above

COc1ccc(C(=O)/C(Br)=C\C(=O)O)cc1
active: [2] 31.3 µM and 27.4 µM | [3] 7.75 µM and 6.87 µM | [4] 12.8 µM and 20 µM | [5] 20 µM and 14.1 µM | [6] 14.3 µM and 28.4 µM | [7] 20 µM | CD38, CD38 (gene 952) 22.3 µM and 20 µM | CD40, CD40 (gene 958) 20 µM and 23.6 µM | CD69, CD69 (gene 969) 15.6 µM and 15.7 µM
